Data taken from PubChem BioAssay (NCI).
This is part of a sample that, as a whole, favours compounds with a hit. Of some 79,000 tested, about 15% had one in any assay. Calls of active or inactive are those of the source. Rule as the data show it: active = growth inhibition above about 70%; inactive = the rest.

Tests used:
[1] = NCI Yeast Anticancer Drug Screen. Data for the wt1 strain (AID 149);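 also: 0% = growth of vehicle-treated wt1 cultures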; conditions: S. cerevisiae wt1 strain (SPY 50644) growth inhibition, active compounds read high
Summary of the method: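 Compounds are added to wt1 yeast cultures. Growth is then measured. Inhibition is expressed relative to vehicle-treated controls.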

[2] = NCI Yeast Anticancer Drug Screen. Data for the rad50EPP+ strain (AID 151);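 also: 0% = growth of vehicle-treated control cultures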; conditions: S. cerevisiae rad50 mutant strain, active compounds read high
Summary of the method: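 Vehicle-normalised growth inhibition; rad50EPP+ yeast strain, altered in DNA damage repair, compound-treated.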

[3] = NCI Yeast Anticancer Drug Screen. Data for the rad50 strain (AID 155);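 also: 0% = growth of vehicle-only cultures of the same strain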; conditions: S. cerevisiae rad50 strain growth inhibition, active compounds read high
Summary of the method: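 Inhibition values express reduced yeast growth in compound-treated cultures relative to vehicle-treated controls.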

[4] = NCI Yeast Anticancer Drug Screen. Data for the mec2-1 strain (AID 157); conditions: S. cerevisiae mec2-1 strain, active compounds read high
Summary of the method: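 Mutant yeast (mec2-1) grown with compound; growth inhibition relative to vehicle control reported.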

[5] = NCI Yeast Anticancer Drug Screen. Data for the sgs1 mgt1 strain (AID 161);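 also: 0% = growth of cultures given vehicle only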; conditions: S. cerevisiae sgs1 mgt1 strain, active compounds read high
Summary of the method: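 This yeast growth screen uses a strain with defined DNA-repair lesions; compound-treated growth is compared with vehicle-treated growth.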

[6] = NCI Yeast Anticancer Drug Screen. Data for the CLN2oe strain (AID 163);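 also: 0% = growth of vehicle-only control cultures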; conditions: S. cerevisiae CLN2oe strain, active compounds read high
Summary of the method: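 Compounds are applied to yeast harbouring a defined cell-cycle control change; reduced growth compared with vehicle-treated controls gives the value.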

[7] = NCI Yeast Anticancer Drug Screen. Data for the cln2 rad14 strain (AID 165);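 also: 0% = growth equal to vehicle treated cultures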; conditions: S. cerevisiae cln2 rad14 strain, active compounds read high
Summary of the method: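 Readout is yeast growth inhibition versus vehicle-treated controls, using a strain with cln2 and rad14 alterations exposed to compound.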

[8] = NCI Yeast Anticancer Drug Screen. Data for the bub3 strain (AID 167); conditions: S. cerevisiae bub3 mutant strain, active compounds read high
Summary of the method: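 Steps: expose the mutant yeast strain to compound; grow alongside vehicle-treated cultures; measure growth; express inhibition against the vehicle cultures.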

[9] = NCI Yeast Anticancer Drug Screen. Data for the wt2 strain (AID 169);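 also: 0% = growth of vehicle-treated yeast cultures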; conditions: S. cerevisiae wt2 strain growth inhibition, active compounds read high
Summary of the method: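 Against vehicle-treated controls, the growth of yeast exposed to each compound was compared, and the inhibition was recorded.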

[10] = NCI Yeast Anticancer Drug Screen. Data for the mlh1 strain (AID 171);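 also: 0% = growth of vehicle-treated control cultures of the same strain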; conditions: S. cerevisiae mlh1 strain growth inhibition, active compounds read high
Summary of the method: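 Measured: yeast growth. Reference: vehicle-treated controls. Organism: strain with a defined alteration affecting DNA damage repair or cell cycle control, treated with compound.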

[11] = NCI Yeast Anticancer Drug Screen. Data for the sgs1 strain (AID 173);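 also: 0% = growth of vehicle-only control cultures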; conditions: S. cerevisiae sgs1 mutant, active compounds read high
Summary of the method: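 Each compound was added to cultures of the altered yeast strain. Growth was recorded, and inhibition was derived by comparison with vehicle controls.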

[12] = NCI Yeast Anticancer Drug Screen. Data for the mlh1 rad18 strain (AID 175); conditions: S. cerevisiae mlh1 rad18 strain growth inhibition, active compounds read high
Summary of the method: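 Genetically defined yeast (DNA repair-deficient) exposed to compounds; growth inhibition determined relative to vehicle.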

[13] = NCI Yeast Anticancer Drug Screen. Data for the rad18 strain (AID 177); conditions: S. cerevisiae rad18 mutant growth inhibition, active compounds read high
Summary of the method: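 Vehicle-treated cultures served as the baseline for scoring compound-induced growth inhibition in DNA-repair-mutant yeast.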

[14] = NCI Yeast Anticancer Drug Screen. Data for the rad14 strain (AID 159);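 also: 0% = growth of vehicle-treated control cultures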; conditions: S. cerevisiae rad14 strain growth inhibition, active compounds read high
Summary of the method: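 A mutant yeast strain defective in DNA damage repair is treated with compound; inhibition of its growth is scored against untreated, vehicle-exposed cultures.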

[15] = at 5.0 µM (retest, dose inferred, filed as 0.5)
[16] = at 50.0 µM (retest, dose inferred, filed as 5.0)

Measured: growth inhibition

Cc1ccc2nc(N/N=C/c3ccc(C)s3)cc(C)c2c1
inactive: [1]; at 1.2 µM -27% | [1]; at 3.7 µM -18% | [1]; at 11.0 µM 1% | [2]; at 1.2 µM -15% | [2]; at 3.7 µM -5% | [2]; at 11.0 µM 2% | [2]; at 33.0 µM 44% | [3]; at 1.2 µM -2% | [3]; at 3.7 µM -22% | [3]; [15] 22% | [3]; at 11.0 µM -1% | [4]; at 1.2 µM -23% | [4]; at 3.7 µM -17% | [4]; [15] 12% | [4]; at 11.0 µM -19% | [5]; [15] 10% | [5]; [16] 9% | [6]; at 1.2 µM 5% | [6]; at 3.7 µM -5% | [6]; at 11.0 µM 7% | [7]; [15] 17% | [7]; [16] -18% | [8]; at 1.2 µM -6% | [8]; at 3.7 µM 5% | [8]; [15] 7% | [8]; at 11.0 µM 15% | [8]; [16] -10% | [9]; at 1.2 µM 9% | [9]; at 3.7 µM 6% | [9]; at 11.0 µM 30% | [10]; at 1.2 µM -18% | [10]; at 3.7 µM -28% | [10]; at 11.0 µM -10% | [11]; at 1.2 µM -12% | [11]; at 3.7 µM -19% | [11]; at 11.0 µM -1% | [12]; [15] 31% | [13]; at 1.2 µM -8% | [13]; at 3.7 µM -1% | [13]; at 11.0 µM 2%
active: [1]; at 33.0 µM 99% | [1]; at 100.0 µM 94% | [2]; at 100.0 µM 70% | [3]; at 33.0 µM 99% | [3]; [16] 98% | [3]; at 50.0 µM 89.7% | [3]; at 100.0 µM 93% | [4]; at 33.0 µM 99% | [4]; [16] 99% | [4]; at 50.0 µM 92.7% | [4]; at 100.0 µM 96% | [5]; at 50.0 µM 91.8% | [6]; at 33.0 µM 99% | [6]; at 100.0 µM 93% | [7]; at 50.0 µM 90.8% | [8]; at 33.0 µM 99% | [8]; at 50.0 µM 91.7% | [8]; at 100.0 µM 95% | [9]; at 33.0 µM 99% | [9]; at 100.0 µM 96% | [10]; at 33.0 µM 99% | [10]; at 100.0 µM 99% | [11]; at 33.0 µM 99% | [11]; at 100.0 µM 93% | [12]; [16] 98% | [12]; at 50.0 µM 91.2% | [13]; at 33.0 µM 99% | [13]; at 100.0 µM 93%

[O-]c1c2cc(-[n+]3c(-c4ccccc4)cc(-c4ccccc4)cc3-c3ccccc3)cc1COCCOCCOCCOCCOC2
inactive: [1]; at 1.2 µM 3% | [1]; at 3.7 µM -6% | [1]; at 11.0 µM -6% | [1]; at 33.0 µM -7% | [1]; at 100.0 µM 35% | [2]; at 1.2 µM -1% | [2]; at 3.7 µM 0% | [2]; at 11.0 µM 5% | [2]; at 33.0 µM 31% | [2]; at 100.0 µM 66% | [3]; at 1.2 µM 1% | [3]; at 3.7 µM -2% | [3]; [15] -5% | [3]; at 11.0 µM 0% | [3]; at 33.0 µM 17% | [3]; [16] 35% | [3]; at 50.0 µM 59.1% | [4]; at 1.2 µM -5% | [4]; at 3.7 µM -4% | [4]; [15] -7% | [4]; at 11.0 µM -2% | [4]; at 33.0 µM 4% | [4]; [16] 31% | [4]; at 50.0 µM 33% | [5]; [15] -11% | [5]; [16] 20% | [5]; at 50.0 µM 31.6% | [6]; at 1.2 µM -6% | [6]; at 3.7 µM 1% | [6]; at 11.0 µM -3% | [6]; at 33.0 µM -6% | [7]; [15] -31% | [7]; [16] 12% | [7]; at 50.0 µM 17.1% | [8]; at 1.2 µM -4% | [8]; at 3.7 µM -6% | [8]; [15] -19% | [8]; at 11.0 µM -4% | [8]; at 33.0 µM -8% | [8]; [16] 10% | [8]; at 50.0 µM 21.7% | [8]; at 100.0 µM 30% | [10]; at 1.2 µM -1% | [10]; at 3.7 µM -1% | [10]; at 11.0 µM -2% | [10]; at 33.0 µM 12% | [11]; at 1.2 µM -4% | [11]; at 3.7 µM -2% | [11]; at 11.0 µM -1% | [11]; at 33.0 µM 18% | [12]; [15] 0% | [13]; at 1.2 µM -1% | [13]; at 3.7 µM -3% | [13]; at 11.0 µM -3% | [13]; at 33.0 µM 6%
active: [3]; at 100.0 µM 80% | [4]; at 100.0 µM 77% | [6]; at 100.0 µM 77% | [10]; at 100.0 µM 87% | [11]; at 100.0 µM 71% | [12]; [16] 70% | [12]; at 50.0 µM 72.2% | [13]; at 100.0 µM 74%

Cc1c2ccncc2c(C)c2c1oc1ccccc12
active: [1]; at 33.0 µM 89% | [1]; at 100.0 µM 97% | [2]; at 3.7 µM 82% | [2]; at 11.0 µM 84% | [2]; at 33.0 µM 98% | [2]; at 100.0 µM 97% | [3]; at 3.7 µM 87% | [3]; [15] 92% | [3]; at 11.0 µM 94% | [3]; at 33.0 µM 97% | [3]; [16] 88% | [3]; at 100.0 µM 95% | [4]; at 33.0 µM 80% | [4]; [16] 93% | [4]; at 100.0 µM 98% | [14]; at 33.0 µM 93% | [14]; at 100.0 µM 98% | [5]; [16] 93% | [6]; at 33.0 µM 89% | [6]; at 100.0 µM 97% | [7]; [16] 93% | [7]; at 50.0 µM 94.2% | [8]; at 33.0 µM 88% | [8]; [16] 94% | [8]; at 50.0 µM 96.4% | [8]; at 100.0 µM 98% | [9]; at 33.0 µM 94% | [9]; at 100.0 µM 98% | [10]; at 33.0 µM 87% | [10]; at 100.0 µM 98%
inactive: [1]; at 1.2 µM 1% | [1]; at 3.7 µM 2% | [1]; at 11.0 µM 10% | [2]; at 1.2 µM 52% | [3]; at 1.2 µM 53% | [3]; at 50.0 µM 39.2% | [4]; at 1.2 µM 5% | [4]; at 3.7 µM 13% | [4]; [15] 29% | [4]; at 11.0 µM 17% | [4]; at 50.0 µM 51% | [14]; at 1.2 µM 5% | [14]; at 3.7 µM 29% | [14]; at 11.0 µM 48% | [5]; [15] 4% | [5]; at 50.0 µM 44.8% | [6]; at 1.2 µM 12% | [6]; at 3.7 µM 30% | [6]; at 11.0 µM 53% | [7]; [15] 31% | [8]; at 1.2 µM 19% | [8]; at 3.7 µM 24% | [8]; [15] 27% | [8]; at 11.0 µM 40% | [9]; at 1.2 µM 7% | [9]; at 3.7 µM 17% | [9]; at 11.0 µM 57% | [10]; at 1.2 µM 1% | [10]; at 3.7 µM 16% | [10]; at 11.0 µM 8%
